Here are results for 15 molecules from ChEMBL document CHEMBL1961873, “Compounds: GSK PKIS; Assays: Nanosyn kinase panel” (2012).

A word on the inhibition: it is the drop in the measured response relative to a control, in per cent.

Assay [1] concerns the target Tyrosine-protein kinase Fyn (Homo sapiens) (UniProt P06241). To be noted: at 1 µM.
Assay [2] has as its target Tyrosine-protein kinase HCK (Homo sapiens) (UniProt P08631). The conditions noted are these: at 0.1 µM.
For assay [3] the target is unchanged. To be noted: at 1 µM.
The target in assay [4] is Insulin-like growth factor 1 receptor (Homo sapiens) (UniProt P08069). To be noted: at 0.1 µM.
Sequence of Insulin-like growth factor 1 receptor (Homo sapiens) (P08069 31-736 limits assumed): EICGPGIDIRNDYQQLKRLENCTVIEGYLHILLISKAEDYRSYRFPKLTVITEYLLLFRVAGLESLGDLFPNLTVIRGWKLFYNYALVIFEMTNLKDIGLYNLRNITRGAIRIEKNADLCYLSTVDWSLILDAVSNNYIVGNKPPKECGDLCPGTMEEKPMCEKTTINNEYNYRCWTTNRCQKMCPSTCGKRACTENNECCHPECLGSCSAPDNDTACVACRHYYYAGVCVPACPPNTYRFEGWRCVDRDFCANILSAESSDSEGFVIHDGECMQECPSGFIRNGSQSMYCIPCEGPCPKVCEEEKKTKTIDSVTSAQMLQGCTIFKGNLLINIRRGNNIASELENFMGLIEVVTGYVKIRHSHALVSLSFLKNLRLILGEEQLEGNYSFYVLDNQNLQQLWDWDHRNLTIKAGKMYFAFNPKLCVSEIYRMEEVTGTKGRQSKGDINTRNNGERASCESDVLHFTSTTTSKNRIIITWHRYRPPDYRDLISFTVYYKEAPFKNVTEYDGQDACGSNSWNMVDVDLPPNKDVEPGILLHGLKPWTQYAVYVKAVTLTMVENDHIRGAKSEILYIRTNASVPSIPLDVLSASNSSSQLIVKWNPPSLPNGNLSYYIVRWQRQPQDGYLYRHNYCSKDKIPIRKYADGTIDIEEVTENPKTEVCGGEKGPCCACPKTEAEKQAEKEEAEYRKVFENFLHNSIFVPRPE
Sequence of Insulin-like growth factor 1 receptor (Homo sapiens) (P08069 741-1367 limits assumed): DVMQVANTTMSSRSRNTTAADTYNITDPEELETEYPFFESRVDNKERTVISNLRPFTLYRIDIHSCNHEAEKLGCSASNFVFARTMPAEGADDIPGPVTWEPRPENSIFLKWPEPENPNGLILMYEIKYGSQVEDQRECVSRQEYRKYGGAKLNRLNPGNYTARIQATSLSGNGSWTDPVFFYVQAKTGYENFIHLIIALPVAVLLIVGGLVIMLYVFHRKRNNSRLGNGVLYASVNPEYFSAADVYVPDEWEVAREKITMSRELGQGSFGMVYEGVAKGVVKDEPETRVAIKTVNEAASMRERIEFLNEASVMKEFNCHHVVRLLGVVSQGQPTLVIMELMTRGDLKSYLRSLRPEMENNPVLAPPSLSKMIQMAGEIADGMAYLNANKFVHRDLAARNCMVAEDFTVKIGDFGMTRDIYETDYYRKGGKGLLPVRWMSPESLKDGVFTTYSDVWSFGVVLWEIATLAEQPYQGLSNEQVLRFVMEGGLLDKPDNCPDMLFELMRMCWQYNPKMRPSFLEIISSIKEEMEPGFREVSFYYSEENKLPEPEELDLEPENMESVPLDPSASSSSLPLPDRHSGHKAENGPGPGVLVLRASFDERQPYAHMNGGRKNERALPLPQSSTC
Assay [5] has the same target. The conditions noted are these: at 1 µM.
In assay [6] the target is Insulin receptor (Homo sapiens) (UniProt P06213). To be noted: at 0.1 µM.
Sequence of Insulin receptor (Homo sapiens) (P06213 28-758 limits assumed): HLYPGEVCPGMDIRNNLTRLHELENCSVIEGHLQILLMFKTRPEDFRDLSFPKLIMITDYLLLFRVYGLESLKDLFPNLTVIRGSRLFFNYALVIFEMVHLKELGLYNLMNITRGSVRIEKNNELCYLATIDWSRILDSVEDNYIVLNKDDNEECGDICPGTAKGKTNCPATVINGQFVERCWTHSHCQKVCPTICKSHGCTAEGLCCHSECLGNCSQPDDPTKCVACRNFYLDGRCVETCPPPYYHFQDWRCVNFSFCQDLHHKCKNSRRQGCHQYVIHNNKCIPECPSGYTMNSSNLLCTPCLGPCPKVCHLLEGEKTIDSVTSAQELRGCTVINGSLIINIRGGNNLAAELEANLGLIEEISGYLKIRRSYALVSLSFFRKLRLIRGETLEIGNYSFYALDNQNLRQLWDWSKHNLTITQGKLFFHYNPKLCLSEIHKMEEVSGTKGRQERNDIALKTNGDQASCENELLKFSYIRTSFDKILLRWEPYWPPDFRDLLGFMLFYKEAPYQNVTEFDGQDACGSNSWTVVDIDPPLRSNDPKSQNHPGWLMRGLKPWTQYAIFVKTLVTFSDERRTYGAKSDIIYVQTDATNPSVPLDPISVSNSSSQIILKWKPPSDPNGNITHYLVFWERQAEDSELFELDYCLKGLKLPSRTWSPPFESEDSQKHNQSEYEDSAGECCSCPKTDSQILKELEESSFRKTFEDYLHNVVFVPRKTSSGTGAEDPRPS
Sequence of Insulin receptor (Homo sapiens) (P06213 763-1382 limits assumed): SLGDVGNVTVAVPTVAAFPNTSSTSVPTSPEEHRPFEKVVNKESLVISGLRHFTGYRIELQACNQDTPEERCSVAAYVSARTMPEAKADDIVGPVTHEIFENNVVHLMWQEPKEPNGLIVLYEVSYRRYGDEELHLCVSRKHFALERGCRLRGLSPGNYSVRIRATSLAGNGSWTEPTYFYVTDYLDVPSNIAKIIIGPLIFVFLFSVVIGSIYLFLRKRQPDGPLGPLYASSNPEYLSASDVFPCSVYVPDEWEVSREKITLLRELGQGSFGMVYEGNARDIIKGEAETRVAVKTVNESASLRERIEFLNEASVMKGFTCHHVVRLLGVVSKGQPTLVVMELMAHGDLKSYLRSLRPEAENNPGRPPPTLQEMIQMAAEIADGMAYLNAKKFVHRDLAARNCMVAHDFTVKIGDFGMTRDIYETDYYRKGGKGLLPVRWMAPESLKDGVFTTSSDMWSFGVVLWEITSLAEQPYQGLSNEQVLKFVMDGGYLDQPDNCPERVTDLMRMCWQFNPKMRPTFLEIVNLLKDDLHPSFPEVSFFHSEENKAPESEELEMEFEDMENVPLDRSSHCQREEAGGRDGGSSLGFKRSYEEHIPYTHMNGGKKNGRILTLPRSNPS
For assay [7] the target is unchanged. To be noted: at 1 µM.
Assay [8] deals with Insulin receptor-related protein (Homo sapiens) (UniProt P14616). To be noted: at 0.1 µM.
Sequence of Insulin receptor-related protein (Homo sapiens) (P14616 27-742 limits assumed): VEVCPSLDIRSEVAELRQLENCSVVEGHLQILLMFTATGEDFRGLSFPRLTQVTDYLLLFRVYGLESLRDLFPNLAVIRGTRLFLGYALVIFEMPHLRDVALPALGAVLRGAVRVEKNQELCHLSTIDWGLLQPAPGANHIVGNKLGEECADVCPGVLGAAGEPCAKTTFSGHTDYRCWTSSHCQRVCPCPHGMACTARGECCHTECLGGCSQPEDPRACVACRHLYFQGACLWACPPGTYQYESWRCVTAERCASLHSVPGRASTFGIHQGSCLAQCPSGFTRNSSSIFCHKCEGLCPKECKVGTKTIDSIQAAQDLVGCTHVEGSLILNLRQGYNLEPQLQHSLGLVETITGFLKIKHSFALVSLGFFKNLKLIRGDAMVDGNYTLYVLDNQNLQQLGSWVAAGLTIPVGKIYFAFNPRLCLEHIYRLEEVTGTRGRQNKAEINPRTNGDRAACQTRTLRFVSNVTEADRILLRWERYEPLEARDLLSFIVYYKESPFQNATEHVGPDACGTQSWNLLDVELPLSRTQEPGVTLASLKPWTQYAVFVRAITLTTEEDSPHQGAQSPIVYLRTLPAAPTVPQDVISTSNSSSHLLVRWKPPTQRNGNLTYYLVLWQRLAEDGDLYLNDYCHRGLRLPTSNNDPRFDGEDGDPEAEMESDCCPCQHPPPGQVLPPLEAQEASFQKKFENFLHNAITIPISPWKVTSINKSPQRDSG
Sequence of Insulin receptor-related protein (Homo sapiens) (P14616 747-1297 limits assumed): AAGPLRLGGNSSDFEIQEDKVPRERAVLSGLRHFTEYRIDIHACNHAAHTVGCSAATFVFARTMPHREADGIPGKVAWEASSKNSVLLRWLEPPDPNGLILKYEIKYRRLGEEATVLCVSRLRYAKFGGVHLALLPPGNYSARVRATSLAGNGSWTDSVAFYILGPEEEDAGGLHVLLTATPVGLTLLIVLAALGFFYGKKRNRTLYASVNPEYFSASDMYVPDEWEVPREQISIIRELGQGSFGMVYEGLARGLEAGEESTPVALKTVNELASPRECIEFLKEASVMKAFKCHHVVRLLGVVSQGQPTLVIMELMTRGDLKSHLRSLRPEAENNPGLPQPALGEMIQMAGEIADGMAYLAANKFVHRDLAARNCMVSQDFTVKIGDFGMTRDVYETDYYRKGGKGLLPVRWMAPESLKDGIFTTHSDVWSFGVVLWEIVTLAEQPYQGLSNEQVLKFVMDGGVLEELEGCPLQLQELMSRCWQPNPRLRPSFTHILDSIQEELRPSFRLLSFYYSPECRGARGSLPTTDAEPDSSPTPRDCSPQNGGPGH
For assay [9] the target is unchanged. To be noted: at 1 µM.
Assay [10] has as its target T1, Tyrosine-protein kinase ITK/TSK (Homo sapiens) (UniProt Q08881).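 Further: mean percent inhibition of ITK from the GSK PKIS screen.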
T1 sequence (whole entry): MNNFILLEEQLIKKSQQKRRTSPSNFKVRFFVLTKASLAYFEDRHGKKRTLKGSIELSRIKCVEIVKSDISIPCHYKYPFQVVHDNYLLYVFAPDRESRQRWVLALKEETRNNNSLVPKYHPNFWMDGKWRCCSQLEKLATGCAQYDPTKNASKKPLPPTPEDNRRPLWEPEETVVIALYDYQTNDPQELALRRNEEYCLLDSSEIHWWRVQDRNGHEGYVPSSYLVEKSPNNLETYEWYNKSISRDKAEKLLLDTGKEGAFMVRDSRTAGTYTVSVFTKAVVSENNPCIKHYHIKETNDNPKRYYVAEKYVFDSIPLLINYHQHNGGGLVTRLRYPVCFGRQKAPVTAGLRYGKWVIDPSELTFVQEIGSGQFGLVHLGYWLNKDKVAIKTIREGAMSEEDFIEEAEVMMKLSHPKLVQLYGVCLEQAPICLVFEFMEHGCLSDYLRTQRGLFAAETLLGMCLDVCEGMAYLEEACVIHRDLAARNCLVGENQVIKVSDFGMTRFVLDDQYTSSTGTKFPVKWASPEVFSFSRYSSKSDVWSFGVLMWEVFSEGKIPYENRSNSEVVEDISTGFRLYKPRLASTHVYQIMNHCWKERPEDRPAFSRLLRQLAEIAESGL
The conditions noted are these: at 0.1 µM.

Structures are written as SMILES.

Sequence of Tyrosine-protein kinase HCK (Homo sapiens) (P08631 2-526 limits assumed): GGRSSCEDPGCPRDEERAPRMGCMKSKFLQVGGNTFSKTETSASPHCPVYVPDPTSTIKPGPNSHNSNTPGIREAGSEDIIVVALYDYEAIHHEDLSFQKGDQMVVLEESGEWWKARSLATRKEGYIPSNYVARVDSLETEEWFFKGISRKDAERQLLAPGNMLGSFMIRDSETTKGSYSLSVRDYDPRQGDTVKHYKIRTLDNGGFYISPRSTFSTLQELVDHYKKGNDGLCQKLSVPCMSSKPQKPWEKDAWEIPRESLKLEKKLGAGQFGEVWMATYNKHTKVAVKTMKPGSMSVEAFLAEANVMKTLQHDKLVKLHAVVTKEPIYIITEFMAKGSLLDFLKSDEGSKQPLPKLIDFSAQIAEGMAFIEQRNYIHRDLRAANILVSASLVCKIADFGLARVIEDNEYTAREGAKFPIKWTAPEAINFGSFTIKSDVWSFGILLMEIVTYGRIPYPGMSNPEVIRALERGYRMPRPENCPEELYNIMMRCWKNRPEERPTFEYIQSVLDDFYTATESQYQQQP
Sequence of Tyrosine-protein kinase Fyn (Homo sapiens) (P06241 2-537 limits assumed): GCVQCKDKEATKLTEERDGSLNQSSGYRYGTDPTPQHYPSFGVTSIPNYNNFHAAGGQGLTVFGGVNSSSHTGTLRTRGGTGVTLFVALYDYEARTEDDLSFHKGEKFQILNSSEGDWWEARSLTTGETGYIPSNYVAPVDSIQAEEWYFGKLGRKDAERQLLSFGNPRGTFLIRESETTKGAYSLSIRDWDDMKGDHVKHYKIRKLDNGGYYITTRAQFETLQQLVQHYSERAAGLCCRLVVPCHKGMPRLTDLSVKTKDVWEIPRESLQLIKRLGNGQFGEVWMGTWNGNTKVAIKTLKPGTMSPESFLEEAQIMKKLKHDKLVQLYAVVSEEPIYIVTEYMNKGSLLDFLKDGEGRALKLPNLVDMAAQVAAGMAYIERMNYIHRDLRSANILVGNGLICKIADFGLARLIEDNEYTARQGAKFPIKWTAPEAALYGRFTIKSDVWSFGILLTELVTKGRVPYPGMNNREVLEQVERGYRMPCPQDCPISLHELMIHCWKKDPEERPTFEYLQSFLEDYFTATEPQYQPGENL

Turning to `COc1c(C(N)=O)cc(-c2ccc(Cl)cc2)cc1-c1ccc(S(N)(=O)=O)cc1`, the inhibition in assay [1] came to 2.81%; in assay [2] it was 6.39%; in assay [3] it was 7.93%; in assay [4], 7.44%; in assay [5], 4.41%; in [6], 9.51%. Besides, the inhibition came out at 5.04% in assay [7], 2.33% in assay [8], 3.46% in assay [9] and 2.02% in assay [10].
`NC(=O)c1ccc2c(-c3ccnc(NCCCO)n3)c(-c3ccc(F)cc3)nn2c1`: the inhibition in assay [1] was found to be 5.23%; in assay [2], 7.1%; in assay [3] it was 15.6%; in assay [4], 3.95%; in assay [5], 6.12%; in [6] it was 10.3%. In addition, the inhibition in assay [7] worked out at 6.62%; in assay [8], 4.18%; in assay [9] it was 4.01%; in assay [10] it was 1.32%.
With `Cc1c2ccc(N(C)c3ccnc(Nc4cccc(S(N)(=O)=O)c4)n3)cc2nn1C`, the inhibition in [1] is 60.5%; in assay [2], 31.2%; in assay [3], 73.8%; in assay [4], -4.22%; in assay [5] it was 13.1%; in assay [6], 7.68%. For the same molecule, the inhibition in assay [7] was 18.7%; in assay [8], 2.78%; in assay [9] it was 2.81%; in assay [10], -1.73%.
Regarding `COc1cc(N2CCN(C(C)C)CC2)ccc1Nc1nc(Nc2cccc(F)c2C(=O)O)c2cc[nH]c2n1`, the inhibition in assay [1] is 0.99%; in assay [2], 4.6%; in [3], 9.23%; in assay [4], 65.7%; in [5] it was 89.8%; in assay [6], 82.6%. The inhibition in [7] worked out at 95.5%; in assay [8], 22.1%; in assay [9], 82.3%; in assay [10], 1.35%.
Consider `NS(=O)(=O)c1cccc(N/C=C2\C(=O)Nc3ccccc32)c1`, for which the inhibition in assay [1] stood at 4.25%; in assay [2] it was 6.87%; in assay [3], 17.6%; in assay [4], 2.44%; in assay [5], 5.81%; in [6] it was 5.3%. The inhibition in [7] turned out to be 11.9%; in assay [8] it was 2.22%; in assay [9], 2.55%; in assay [10] it was 1.13%.
Turning to `COc1cc(N2CCN(C(C)C)CC2)ccc1Nc1nc(Nc2cccc3ncccc23)c2cc[nH]c2n1`, the inhibition was found to be 2.23% in assay [1]; 0.79% in assay [2]; 1.71% in [3]; 12% in assay [4]; 60.5% in assay [5]; 22.6% in [6]. The inhibition is 82.1% in assay [7], -1.05% in [8], 14.8% in assay [9] and -0.09% in [10].
Turning to `CS(=O)(=O)CCNCc1ccoc1-c1ccc2ncnc(Nc3ccc(OCc4ccccc4)cc3)c2c1`, the inhibition was 7.94% in assay [1]; 0.7% in [2]; 5.65% in assay [3]; 1.37% in [4]; -0.73% in assay [5]; 0.36% in assay [6]. For the same molecule, the inhibition was 1.13% in assay [7], -1.72% in assay [8], 0.44% in assay [9] and -0.12% in assay [10].
Turning to `COc1cc(Nc2ncc(-c3ccccc3)o2)cc(OC)c1`, the inhibition is 26.5% in [1]; 8.41% in assay [2]; 19.9% in assay [3]; -0.03% in [4]; 4.18% in [5]; 1.03% in [6]. The inhibition in [7] was 5.64%; in assay [8], 2.92%; in assay [9] it was 2.43%; in assay [10] it was -0.12%.
As for `Fc1cccc(COc2ccc(Nc3ncncc3C#Cc3ccccc3)cc2Cl)c1`, the inhibition in [1] stood at 2.9%; in assay [2], 5.09%; in assay [3], 7.44%; in [4] it was 3.73%; in assay [5] it was 3.91%; in [6] it was 2.77%. For the same molecule, the inhibition in assay [7] was 4.63%; in assay [8] it was 0.84%; in assay [9] it was 3.29%; in [10], 1.58%.
Consider `Cc1cc(O)cc(C)c1/C=C/c1cncc(C(N)=O)c1`, for which the inhibition in assay [1] was determined as 36.2%; in [2], 15.2%; in [3] it was 65.3%; in [4], 5.33%; in [5] it was 2.8%; in assay [6], 3.56%. Besides, the inhibition in [7] came to 2.45%; in assay [8] it was 1.49%; in assay [9], 1.71%; in [10], 1.53%.
Take `CNC(=O)c1sc(-n2cnc3cc(OC)c(OC)cc32)cc1OCc1ccccc1C(F)(F)F`: the inhibition in assay [1] was 18.9%; in [2] it was 5.55%; in assay [3], 14%; in assay [4], -3.71%; in [5] it was 1.09%; in assay [6], -4.16%. Moreover, the inhibition in assay [7] is -0.01%; in assay [8], 2.15%; in assay [9], 2.12%; in assay [10], 0.38%.
On to `CNC(=O)c1cncc(/C=C/c2ccccc2C)c1`, for which the inhibition in assay [1] stood at 10.8%; in [2] it was 6.15%; in assay [3], 20.1%; in assay [4], 3.6%; in assay [5], 6.92%; in [6] it was 2.85%. The inhibition in assay [7] turned out to be 2.34%; in assay [8] it was 4.17%; in assay [9], 2.86%; in assay [10], 1.32%.
For the molecule `NS(=O)(=O)c1ccc(N/N=C2\C(=O)Nc3ccc(C(=O)NCc4ccncc4)cc32)cc1`, the inhibition in assay [1] was found to be 50.9%; in [2], 5.39%; in assay [3], 16.3%; in assay [4], 10.1%; in assay [5] it was 9.32%; in assay [6] it was 1.24%. In addition, the inhibition in [7] is 3.32%; in assay [8], 2.61%; in assay [9], 2.45%; in [10] it was 0.99%.
For `COc1ccccc1-c1cc(/C=C2\C(=O)Nc3ncc(Br)cc32)cc(Br)c1O`, the inhibition in [1] turned out to be 26.3%; in [2], 7.67%; in assay [3], 12.5%; in [4], 0.89%; in assay [5] it was 2.09%; in [6], 3.72%. In addition, the inhibition was 6.87% in [7], 2.46% in [8], 1.02% in assay [9] and 1.08% in assay [10].
As for `CS(=O)(=O)Nc1ccc(-c2ccc3c(NC(=O)C4CC4)n[nH]c3c2)cc1`, the inhibition in assay [1] was 2.5%; in [2], 5.35%; in assay [3], 8.62%; in assay [4], 7.15%; in assay [5] it was 5.41%; in assay [6] it was 4.13%. The inhibition is 5.66% in assay [7], 3.14% in [8], 2.41% in assay [9] and 1.56% in assay [10].
